# Test results reported in PubChem BioAssay AID1117293 (Broad Institute, 2014).
# Results with a measured potency or affinity are listed apart. Results filed as inconclusive are left out. Calls of active or inactive are those of the source.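 The calls were made as follows: active = cytotoxic in every repeat run, with fitted half-maximal concentration at most twice the top tested dose; inconclusive = runs disagree, or flat partial drop, or poor curve fit; inactive = inactive in every run.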
# Experiment: HEK293T cell cytotoxicity, dose response, cytotoxicity control, CellTiter-Glo luminescence, dry powder, set 20 (AID 1117293)
# Settings: HEK293T viability, CellTiter-Glo ATP luminescence, 72 h; series mostly up to 26 µM
row,Structure (SMILES),outcome
1,COc1ccc(S(=O)(=O)Nc2cc(C(F)(F)F)ccc2N2CCCCC2)cc1,inactive
2,O=S(=O)(Nc1cc(C(F)(F)F)ccc1N1CCCCC1)c1ccc(C(F)(F)F)cc1,inactive
3,COc1ccc(C(=O)O)cc1S(=O)(=O)Nc1cc(C(F)(F)F)ccc1N1CCCCC1,inactive
4,COc1ccc(C(=O)O)cc1S(=O)(=O)Nc1cc(C(F)(F)F)ccc1N(C)C,inactive
5,COc1ccc(C(=O)Nc2cc(C(F)(F)F)ccc2N2CCCCC2)cc1S(=O)(=O)O,inactive
6,CC(=O)N1CCN(C(=O)C2(NC(=O)Nc3ccc(C)cc3)CC2)CC1,inactive
7,COc1ccc(C(=O)O)cc1S(=O)(=O)N1CCN(c2ccc(C(F)(F)F)cc2N)CC1,inactive
8,O=[N+]([O-])c1cccc(S(=O)(=O)Nc2cc(C(F)(F)F)ccc2N2CCCCC2)c1,inactive
9,COc1ccc(C(=O)O)cc1S(=O)(=O)Nc1cccc(N2CCCCC2)c1C(F)(F)F,inactive
10,COc1ccc(C(=O)Nc2cc(C(F)(F)F)ccc2N2CCCC2)cc1S(=O)(=O)O,inactive
11,Cc1ccc(NC(=O)NC2(C(=O)N3CCOCC3)CCCCC2)cc1,inactive
12,O=S(=O)(O)c1ccc(N2N=C(c3ccccc3)CC2c2ccccc2)cc1 (centres undefined),inactive
13,O=S(=O)(Nc1cc(C(F)(F)F)ccc1N1CCCCC1)c1ccccc1,inactive
14,O=S(=O)(Nc1cc(C(F)(F)F)ccc1N1CCCCC1)c1ccc(F)cc1,inactive
15,COc1cccc(NC(=O)NC2(C(=O)N3CCN(C(C)=O)CC3)CCCCC2)c1,inactive
16,O=[N+]([O-])c1ccc(S(=O)(=O)Nc2cc(C(F)(F)F)ccc2N2CCCCC2)c([N+](=O)[O-])c1,inactive
17,NC(=NCCc1c[nH]c2ccccc12)NS(=O)(=O)c1cc(F)ccc1F,inactive
18,CC(=O)N1CCN(C(=O)CNC(=O)Nc2ccc(C)cc2)CC1,inactive
19,CC(=O)N1CCN(C(=O)C2(NC(=O)Nc3ccccc3)CCCC2)CC1,inactive
20,CC(=O)N1CCN(C(=O)C(C)(C)NC(=O)Nc2ccc(C)cc2)CC1,inactive
21,COc1ccc(C(=O)O)cc1S(=O)(=O)Nc1cc(C(F)(F)F)ccc1N1CCN(C(C)=O)CC1,inactive
22,O=S(=O)(Nc1cc(C(F)(F)F)ccc1N1CCCCC1)c1ccc(Br)cc1,inactive
23,CC(=O)N1CCN(C(=O)C2(NC(=O)Nc3ccc(C(C)C)cc3)CCCC2)CC1,inactive
24,CC(=O)N1CCN(C(=O)C2(NC(=O)Nc3ccc(F)cc3)CCCCC2)CC1,inactive
